Shown are actives, neighbours in structure and some others; about 19% of the full set was active somewhere.
DT40 TDP1 CPT: DT40-hTDP1 cell growth loss with CPT. chicken DT40 Tdp1-/-;hTDP1 cells + 20 nM CPT, ATP luminescence, 48 h. Potency, µM (doses to about 46.2 µM), for inactives: at the highest dose activity change, negative = growth inhibition, hits mostly inhibitors. hit rate 12% among 420,000. AID 686979; also: potency is read from the fitted curve at half-maximal effect; nearly all actives have a fitted effect of over 55% in size
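Chicken DT40 Tdp1-/- cells stably complemented with human TDP1 were seeded at 400 cells/well in medium containing 20 nM camptothecin, exposed to pin-transferred compounds, and grown at 37 °C for at least 48 hr. Viability was read as ATP luminescence.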
HT1080 IDH1KD tx: HT-1080 IDH1 knockdown cell toxicity (counter line). HT-1080 IDH1 knockdown viability, ATP luminescence, 48 h. Potency, µM (top dose mostly 46.1 µM), without a hit: at the top dose activity, negative = toxicity, actives largely listed as cytotoxic. hit rate 2% among 360,000;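 also: potency is read from the fitted curve at half-maximal effect; 0% = DMSO wells and -100% = cell-free medium wells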
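Luminescent ATP read-out (CellTiter-Glo, 10 min at room temperature) after 48 h compound exposure at 37 °C gave viability of IDH1-knockdown HT-1080 cells. Activity was normalised to DMSO and cell-free wells, then fitted as concentration-response curves.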
HT1080NT lethal: kills 2HG-producing HT-1080-NT fibrosarcoma cells; hit rate 1.6% among 360,000; Potency, µM (highest dose often 46.1 µM), for the others: at the top dose activity, negative = less viability, usual class: cytotoxic; HT-1080-NT fibrosarcoma viability, CellTiter-Glo ATP luminescence, 48 h;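 also: NT is the 2HG producing partner of a matched IDH1 knockdown line; potency is read from the fitted curve at half-maximal effect; 0% = DMSO-treated cells and -100% = media-only wells without cells; nearly all actives have a fitted effect of over 55% in size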
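HT-1080-NT fibrosarcoma cells (2HG-overproducing), 750 cells/well in RPMI with 5% FBS, dosed after 2 h and incubated 48 h at 37C. CellTiter-Glo luminescence normalized to DMSO and no-cell wells; concentration-response curves fitted and classed.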
DT40 TDP1 no CPT: qHTS for Inhibitors of human tyrosyl-DNA phosphodiesterase 1 (TDP1): qHTS in cells in absence of CPT; DT40 Tdp1-/- hTDP1 cells, no CPT, ATP luminescence, 48 h; Potency, µM (top dose mostly 46.2 µM), inactives show at the top dose activity change, negative = growth inhibition, actives largely listed as inhibitors; hit rate 15% among 420,000; also: potency is read from the fitted curve at half-maximal effect; nearly all actives have a fitted effect of over 55% in size
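No-CPT arm: Tdp1-/-;hTDP1 DT40 cells (400/well) plus compounds, incubated ≥48 hr at 37 °C. Readout CellTiter-Glo luminescence.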
IL-1B inflam inh: blocks inflammasome-driven IL-1 beta release; THP-1 LPS/ATP IL-1B secretion, AlphaLISA, 16 h; active compounds read low; activity change, % at 57.5 µM; hit rate 4.7% among 360,000; AID 743279; in the data active = activity change below about -50%; inconclusive = mostly about -30% to -49%
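THP-1 cells pretreated 1 hr with compounds (up to 57.5 uM final), then stimulated with LPS (250 ng/mL final) plus ATP (1.25 mM final); secreted IL-1B measured by AlphaLISA after 16 hr, decreased signal indicating inhibition.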
Starred values were filed as active, the others as inactive; u = inconclusive; x = no result shown. Unless noted, calls follow the shape of the dose curve; as a rule, active = well fitted curve in the direction sought with a large enough effect; inconclusive = small, poorly fitted or top-dose-only effect, or another doubt; inactive = no such curve, though single readings can be large; an effect the other way counts as inactive or inconclusive. Unless noted, % is scaled to controls: 0 for no effect and ±100 for the full control effect.

SMILES	DT40 TDP1 CPT	HT1080 IDH1KD tx	HT1080NT lethal	DT40 TDP1 no CPT	IL-1B inflam inh
COc1ccc(C(=O)NNC(=O)CSc2nnc(C)n2CC2CCCO2)cc1 (centres undefined)	-5%	18%	7%	-3%	12
CC(C)CCn1c(CN2CCN(Cc3ccccc3)CC2)nc2c1c(=O)n(C)c(=O)n2C	u	-1%	-1%	16µM*	0
Cc1ccc(Cl)cc1NC(=O)CN1CCOCC1	7%	1%	18%	-17%	-8
COC(=O)C1=C(C)N(Cc2ccccc2)C(=NCc2cccc(Cl)c2)N[C@H]1c1cccc(F)c1	2.6µM*	u	u	3.7µM*	u
Cn1c(O)c(/C=N/NC(=O)c2cc3ccccc3cc2O)c2ccccc21	16µM*	u	16µM*	15µM*	83
COc1cc2nc(N3CCN(C)CC3)nc(NC(C)C)c2cc1OC	u	-2%	-22%	18µM*	x
O=C(Nc1cc(-c2nc3ccccc3s2)ccc1Cl)c1cc2ccccc2o1	4%	x	x	7%	x
Cc1ccc(-n2c(SCc3ccccc3F)nc3[nH]ncc3c2=O)cc1Cl	21µM*	x	x	15µM*	x
Cc1cc(NC(=O)CSc2nc(=O)n(CCCN(C)C)c3c2CCCC3)no1	4%	6%	2%	-1%	4
CC(C)(C)Sc1ccc2nc3c(n2c1)CCCC3	21µM*	-14%	-13%	5.8µM*	-16
COc1ccc(-c2c3c(=O)n(C)c(=O)n(C)c3cn2-c2ccccc2O)cc1	u	-22%	-26%	-27%	40
CCC(=O)N1CCCc2cc(S(=O)(=O)N3CCC(C(=O)Nc4ccc(F)c(F)c4)CC3)ccc21	-87%	x	x	12µM*	x
Cc1ccc2nc(-c3cccc(N)c3)[nH]c2c1	15µM*	u	u	u	-4
O=C(CSc1nnnn1-c1ccc(O)cc1)c1cc2ccccc2o1	13µM*	-3%	2%	u	5
CCOC(=O)[C@H]1[C@H]2COc3ccc(Cl)cc3[C@@H]2N2C(=O)CN(Cc3ccc(F)cc3)C(=O)[C@@]12C	u	-2%	13%	u	-3
COc1ccc2[nH]c(=O)c(C(c3nnnn3C(C)(C)C)N(Cc3ccco3)CC3CCCO3)cc2c1 (centres undefined)	-25%	u	-27%	-30%	-19
O=C(CN1C(=O)c2ccccc2C1=O)OCC(=O)N1CCCCC1	-2%	0%	-5%	-7%	-3
CCCOc1ccc(CSCCNC(=S)Nc2ccccc2)cc1	26µM*	-24%	-8%	23µM*	18
COC(=O)c1ccc(C2SCC(=O)N2Cc2ccccc2)cc1 (centres undefined)	-5%	-2%	1%	u	28
Cc1ccc(C(=O)Nc2cc3nn(-c4ccccc4)nc3cc2Cl)c(C)c1	-1%	x	x	1%	x
COC(=O)c1ccc(CNC(=O)CN2C(=O)NC(Cc3ccccc3)(c3ccccc3)C2=O)cc1 (centres undefined)	u	-6%	-12%	u	u
O=C(c1cc(-c2ccc(Br)cc2)n[nH]1)N1CCN(C(=O)c2ccccc2Br)CC1	u	0%	-16%	u	-11
CCC(=O)N1c2ccc(S(=O)(=O)CCC(=O)Nc3ccc(Br)c(C)c3)cc2CC1C (centres undefined)	18µM*	x	x	21µM*	x
Clc1ccccc1-c1ccc2nccn2c1	-23%	13%	20%	-12%	2
Cc1c(C(=O)NCCCN2CCCCC2)oc2ccc3c(c12)C(O)CC1(CCCCC1)O3 (centres undefined)	u	3%	2%	16µM*	-4
O=C(CSc1nc2c(oc3ccccc32)c(=O)n1-c1ccccc1)Nc1ccc(F)c(Cl)c1	u	x	x	13µM*	x
CC(C)(C)C(=O)/C(C#N)=C/c1cccs1	1%	11%	21%	-12%	-18

Compound activity (PubChem)
